Experimental findings from PubChem BioAssay (NCATS) are described below.

Several values for one entry are separate records, joined by “and”; a condition that tells them apart may be missing. Identical values can stand only once. Records with an inconclusive call do not appear. Activity calls are given as the source filed them. Unless noted, how the calls were made is not given here.

Assay [1] addresses Nuclear receptor subfamily 1 group I member 2 (Rattus norvegicus) (UniProt Q9R1A7). The assay can be described thus: qHTS assay for small molecule activators of the rat pregnane X receptor (rPXR) signaling pathway (AID 651751). Further: 0% is about no effect. The conditions noted are these: rPXR reporter cells, luciferase (One-Glo), 24 h. For orientation: Quantitative high-throughput screening tests each substance at several concentrations.

Assay [2] can be described thus: qHTS assay for small molecule activators of the human pregnane X receptor (PXR) signaling pathway (AID 720659). Further: 0% is about no effect. The settings on record: DPX-2 HepG2 CYP3A4-luciferase, 24 h; series mostly up to 92.3 µM.
Assay [3] is described as follows: qHTS assay to identify inhibitors of the type 1 interferon - major histocompatibility complex class I in skeletal muscle: Counter screen cell viability and HiBit confirmation (AID 1347412; active means well fitted inhibition curve with a large enough effect; further: potency means the concentration at half of the fitted maximal effect; on activity change, negative = inhibition: on the % scale 0 is the no-effect control and ±100 the full control effect; on all read-outs here: nearly all actives have a fitted effect of over 60% in size). The settings on record: iHSKM muscle cells + IFN-b, HiBiT or CellTiter-Glo, 24 h; for activity change, negative = inhibition: at 45.9 µM (top of the series). The essentials: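 Myoblasts (C25cl48, HLA-B HiBiT) seeded in medium without dexamethasone, IFN-b 4 ng/ml added except unstimulated columns; 1 hr later compounds pinned (12-pt 1:3, top 46 uM final). Incubated 24 hrs, lysed 10 min, luminescence measured.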

Sequence of Nuclear receptor subfamily 1 group I member 2 (Rattus norvegicus) (Q9R1A7 whole entry, looked up): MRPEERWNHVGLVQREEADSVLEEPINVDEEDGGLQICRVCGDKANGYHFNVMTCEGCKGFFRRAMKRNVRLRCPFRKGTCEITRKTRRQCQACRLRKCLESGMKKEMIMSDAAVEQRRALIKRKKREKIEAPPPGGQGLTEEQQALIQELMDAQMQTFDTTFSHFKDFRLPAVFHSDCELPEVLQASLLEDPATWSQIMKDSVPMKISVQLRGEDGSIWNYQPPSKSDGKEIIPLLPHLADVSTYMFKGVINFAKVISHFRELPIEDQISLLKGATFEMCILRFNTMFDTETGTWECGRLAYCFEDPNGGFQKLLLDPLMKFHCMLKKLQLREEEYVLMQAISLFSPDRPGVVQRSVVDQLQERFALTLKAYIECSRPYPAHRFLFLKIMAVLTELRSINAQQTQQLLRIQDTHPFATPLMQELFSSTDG

On to `CC(O)COc1ccccc1` (centres undefined), for which the max response in assay [1] is 0.833% (inactive). In assay [2], the outcome was inactive.

With `CC1(C)[C@@H]2CC[C@@]1(C)C(=O)C2`, the max response in assay [1] is 4.84% (inactive). The outcome in assay [2] was inactive.

For the molecule `NC(=O)N/N=C/c1ccc([N+](=O)[O-])o1`, in assay [1], the max response was -8.95% (inactive) and -7.82% (inactive). In addition, in assay [2], the call was inactive.

As to `CCOC(=O)c1ccc(O)cc1`, the max response in assay [1] is 1.86% (inactive). Further, the outcome in assay [2] was inactive.

For `CC(=O)O[C@@]12CO[C@@H]1C[C@H](O)[C@@]1(C)C(=O)[C@H](O)C3=C(C)[C@@H](OC(=O)[C@H](O)[C@@H](NC(=O)OC(C)(C)C)c4ccccc4)C[C@@](O)([C@@H](OC(=O)c4ccccc4)[C@H]21)C3(C)C`, the activity change, negative = inhibition in assay [3] (HiBiT) was -20.7% (inactive); in assay [3] (Viability), -25.4% (inactive).

For the molecule `Cc1cc2nc3c(=O)[nH]c(=O)nc-3n(C[C@H](O)[C@H](O)[C@H](O)CO)c2cc1C`, the max response in assay [1] is 2.07% (inactive).

Turning to `CC(O)CN(CCN(CC(C)O)CC(C)O)CC(C)O` (centres undefined), in assay [1], the max response was -2.51% (inactive). Further, in assay [2], the result was inactive.

As for `CC(CN1c2ccccc2Sc2ccccc21)N(C)C` (centres undefined), in assay [1], the max response was 3.22% (inactive).

`CN(C)CCOC(C)(c1ccccc1)c1ccccn1` (centres undefined): the max response in assay [1] was 2.43% (inactive). For the same molecule, in assay [2], the molecule was called inactive.

`NC(=O)c1ncn([C@@H]2O[C@H](CO)[C@@H](O)[C@H]2O)n1`: the max response in assay [1] was -13.6% (inactive). Moreover, in assay [2], the molecule was called inactive.

Take `CCCCCCCCCCCCOS(=O)(=O)O`: in assay [1], the max response is 1.76% (inactive) [middle of 4 runs]. In assay [2], the call was inactive.

As for `CCN(CC)CCNC(=O)c1c(C)[nH]c(/C=C2\C(=O)Nc3ccc(F)cc32)c1C`, the Potency in assay [3] (HiBiT) is 3.94 µM (active); in assay [3] (Viability) it was 7.01 µM (active).

Take `O=C1c2c(O)cccc2Cc2cccc(O)c21`: in assay [1], the max response is -0.627% (inactive). The call in assay [2] was inactive.

As for `Cc1cc(CC(=O)O)n(C)c1C(=O)c1ccc(Cl)cc1`, in assay [1], the max response was -6.77% (inactive). In addition, the result in assay [2] was inactive.

As to `CC[C@H]1CN2CCc3cc(OC)c(OC)cc3[C@@H]2C[C@@H]1C[C@H]1NCCc2cc(OC)c(OC)cc21`, in assay [3] (HiBiT), the Potency was 0.787 µM (active). Further, the activity change, negative = inhibition in assay [3] (Viability) is -15.7% (inactive).

In the case of `O=C1O[C@H]([C@@H](O)CO)C(O)=C1O`, in assay [1], the max response was 2.78% (inactive) and -0.0955% (inactive). In assay [2], the outcome was inactive.

Regarding `CCCc1c(OCCCCc2nn[nH]n2)ccc(C(C)=O)c1O`, the max response in assay [1] is -2.11% (inactive).

For the molecule `Cc1cccc(Nc2cc(Cl)nc(SCC(=O)O)n2)c1C`, the max response in assay [1] is -4.85% (inactive). Besides, the outcome in assay [2] was inactive.

Consider `CC(=O)Oc1ccc(C2(c3ccc(OC(C)=O)cc3)C(=O)Nc3ccccc32)cc1`, for which the activity change, negative = inhibition in assay [3] (Viability) was -23.2% (inactive).

On to `O=C1NS(=O)(=O)c2ccccc21`, for which the max response in assay [1] was -2.55% (inactive). Besides, the outcome in assay [2] was inactive.

As for `CCCCOC(=O)c1ccc(O)cc1`, the max response in assay [1] is -8.55% (inactive) and 2.81% (inactive).

For the molecule `C[C@]12CC[C@@H]3c4ccc(O)cc4CC[C@H]3[C@@H]1CCC2=O`, the max response in assay [1] is 1.32% (inactive).

Consider `NCCNCCNCCNCCN`, for which, in assay [1], the max response is -1.57% (inactive) and 1.12% (inactive). For the same molecule, the result in assay [2] was inactive.

Turning to `NCCNCCNCCN`, the max response in assay [1] was 9.63% (inactive). Moreover, in assay [2], the call was inactive.

Turning to `CCCCC(CC)COC(=O)c1ccccc1O` (centres undefined), in assay [1], the max response is 2.15% (inactive). Further, in assay [2], the outcome was inactive.

For `Nc1ccc(S(=O)(=O)Nc2nccs2)cc1`, in assay [1], the max response was -1.7% (inactive). Besides, the molecule was classed as inactive in assay [2].

For `[Cl][In]([Cl])[Cl]`, the max response in assay [1] was -5.11% (inactive). In assay [2], the molecule was called inactive.

For the molecule `Oc1cccc(O)c1`, the max response in assay [1] was 4.18% (inactive). Moreover, the molecule was called inactive in assay [2].

For the molecule `CNC(=O)Oc1ccc2c(c1)[C@]1(C)CCN(C)[C@@H]1N2C`, the max response in assay [1] is 1.34% (inactive). Also, in assay [2], the molecule was called inactive.

For the molecule `CN(C)CCC=C1c2ccccc2CCc2ccccc21`, the max response in assay [1] is 4.03% (inactive) and -3.34% (inactive).

As for `COc1ccc(Cl)cc1C(=O)NCCc1ccc(S(=O)(=O)NC(=O)NC2CCCCC2)cc1`, the max response in assay [1] is 1.29% (inactive).

On to `COc1ccccc1O`, for which, in assay [2], the call was inactive.

For the molecule `CC12CCC(CC1)C(C)(C)O2`, in assay [1], the max response is 2.12% (inactive). In addition, the molecule was classed as inactive in assay [2].

Regarding `O=S(=O)(O)NC1CCCCC1`, the max response in assay [1] was 1.16% (inactive). Further, in assay [2], the molecule was classed as inactive.
